From the supplement of paper PMC9135407
Counter-ions that a name gives are not always drawn. Values without a mark were called inactive.

test system: primary human hepatic stellate cells (donor 1); experiment: COL1A1 mRNA fold change vs DMSO (normalised to PSMB2); higher = more COL1A1 expression, active = hit call of the paper; conditions: 48 h
Procedure: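 Secondary qRT-PCR screen in primary human HSCs (donor 1), 384-well plates, with compounds dispensed in quadruplicate and incubated for 48 h. Cells-to-CT lysates were used for multiplexed TaqMan qPCR of ACTA2 or COL1A1 with PSMB2 as reference. Fold changes versus DMSO come from a linear model (Ct_gene ~ Ct_PSMB2 + plate + chemical). A hit is defined as COL1A1 and ACTA2 FC <0.5 (FDR <0.05) with PSMB2 between 0.2 and 2.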

| SMILES | COL1A1 mRNA fold change |
| --- | --- |
| O=C1NC(=O)/C(=C/c2ccc(-c3ccc(F)cc3O)o2)S1 (33.3333 µM) | 0.115 |
| Cc1cccc(Nc2nc(-c3ccncc3)cs2)c1 (11.1 µM) | 0.552 |
| CNCc1ccc(-c2[nH]c3cc(F)cc4c3c2CCNC4=O)cc1 (33.3333 µM) | 0.83 |
| Cn1cc(C2=C(c3ccc(Cl)cc3Cl)C(=O)NC2=O)c2ccccc21 (33.3333 µM) | 2.59 |
| CC1(C)CC(=O)c2c(C(F)(F)F)nn(-c3ccc(C(N)=O)c(N[C@H]4CC[C@H](OC(=O)CN)CC4)c3)c2C1 (33.3333 µM) | 0.807 |
| CCCCCCCCCCCCC/C=C/[C@@H](O)[C@H](CO)N(C)C [N,N-Dimethylsphingosine] (3.33333 µM) | 0.928 |
| Cc1ccc(-c2ccc3c(ccc4sc5c(c43)NC[C@@H](C)NC5=O)n2)cn1 (33.3333 µM) | 1.21 |
| COc1ccccc1OCCNCC(O)COc1cccc2[nH]c3ccccc3c12 (stereo not given) [Carvedilol] (33.3333 µM) | 0.294 |
| CC(C)c1cc(-c2n[nH]c(=O)n2-c2ccc3c(ccn3C)c2)c(O)cc1O [Ganetespib (STA-9090)] (33.3333 µM) | 1.04 |
| Cc1[nH]c(/C=C2\C(=O)Nc3ccc(S(=O)(=O)N(C)c4cccc(Cl)c4)cc32)c(C)c1C(=O)N1CCN(C)CC1 (33.3333 µM) | 0.254 (active) |
| O=C(c1ccc(/C=C/c2n[nH]c3ccccc23)cc1)N1CCNCC1 (33.3333 µM) | 0.0707 |
| Cn1cc(CNCC2CCN(c3ncc(C(=O)NO)cn3)CC2)c2ccccc21 [Quisinostat] (33.3333 µM) | 0.00578 |
| CN(C)CCC(c1ccc(Br)cc1)c1ccccn1 (stereo not given) [Brompheniramine maleate] (33.3333 µM) | 0.705 |
| COc1cc2nc(N3CCCN(C)CC3)nc(NC3CCN(Cc4ccccc4)CC3)c2cc1OC (3.33333 µM) | 0.0424 (active) |
| O=C(O[C@H]1CN2CCC1CC2)N1CCc2ccccc2[C@@H]1c1ccccc1 [Solifenacin succinate] (33.3333 µM) | 0.375 (active) |
| CN1CCC(=C2c3ccccc3C=Cc3ccccc32)CC1 [Cyproheptadine] (33.3333 µM) | 0.078 (active) |
| CNCCCC12CCC(c3ccccc31)c1ccccc12 [Maprotiline hydrochloride] (33.3333 µM) | 0.0732 (active) |
| CC[C@]1(O)C[C@@H]2CN(CCc3c([nH]c4ccccc34)[C@@](C(=O)OC)(c3cc4c(cc3OC)N(C)[C@H]3[C@@](O)(C(=O)OC)[C@H](OC(C)=O)[C@]5(CC)C=CCN6CC[C@]43[C@@H]65)C2)C1 [Vinblastine sulfate] (33.3333 µM) | 0.513 |
| Cc1cnc(-c2cnc(NCCNc3ccc(C#N)cn3)nc2-c2ccc(Cl)cc2Cl)[nH]1 (33.3333 µM) | 1.04 |
| NC[C@@H]1O[C@H](C23CC4CC(CC(C4)C2)C3)Cc2c1ccc(O)c2O (33.3333 µM) | 0.136 |

| SMILES | COL1A1 mRNA fold change |
| --- | --- |
| CC(/C=C/C(=O)NO)=C\[C@@H](C)C(=O)c1ccc(N(C)C)cc1 [Trichostatin A] (3.33333 µM) | 0.405 (active) |
| c1ccc2c(NCCCCCCCNc3c4c(nc5ccccc35)CCCC4)c3c(nc2c1)CCCC3 [bis(7)-Tacrine] (3.33333 µM) | 0.0304 (active) |
| O=C(Nc1ncc(SCCN2CCCC2)s1)[C@]1(c2ccc(S(=O)(=O)C3CC3)cc2)C[C@H]1C1CCCCC1 (11.1 µM) | 0.0203 (active) |
| Cc1cc(Nc2cc(N3CCN(C)CC3)nc(/C=C/c3ccccc3)n2)n[nH]1 (11.1 µM) | 0.343 |
| CCN1CCC(n2cc(CNc3cc(Cl)c4ncc(C#N)c(Nc5ccc(F)c(Cl)c5)c4c3)nn2)CC1 (33.3333 µM) | 0.124 |
| CC(C)c1ccc(C(=O)c2cccs2)c(SCCCCCCCCN(C)C)n1 (33.3333 µM) | 0.429 |
| Nc1ccc(C(=O)Nc2cccc(-c3nc(N4CCOCC4)c4oc5ncccc5c4n3)c2)cn1 (6.66667 µM) | 1.15 |
| Cc1ccc(NC(=O)c2ccc(CN3CCN(C)CC3)cc2)cc1Nc1nc(-c2cccnc2)cs1 [Masitinib (AB1010, Masivet)] (6.66667 µM) | 1.31 |
| CNCc1ccc(-c2cc(-c3nc(-c4ccc(S(=O)(=O)C(C)C)cc4)cnc3N)on2)cc1 (11.1 µM) | 0.0438 |
| Clc1ccc(C2(c3ccc(-c4cn[nH]c4)cc3)CCNCC2)cc1 (33.3333 µM) | 0.285 (active) |
| Cc1ccc(NC(=O)C(C)C)cc1C1CCN(Cc2ccc(Oc3ccc(F)c(F)c3)cc2)CC1 (33.3333 µM) | 0.0966 |
| Cc1nc2ccc(-n3ncc(C(=O)c4cc5ccccc5[nH]4)c3N)cc2[nH]1 (33.3333 µM) | 0.562 |
| CCCCCCCCCCCCCCCCn1cc[n+](Cc2ccccc2)c1C (11.1 µM) | 0.155 |
| CCCCc1oc2ccccc2c1C(=O)c1cc(I)c(OCCN(CC)CC)c(I)c1 (33.3333 µM) | 0.057 (active) |
| CC(C)NCCCn1c(Sc2cc3c(cc2I)OCO3)nc2c(N)ncnc21 (33.3333 µM) | 0.844 |
| CC(C)(C)c1cc(NC(=O)Nc2ccc(-c3cn4c(n3)sc3cc(OCCN5CCOCC5)ccc34)cc2)no1 [Quizartinib  (AC220)] (11.1 µM) | 1.01 |
| C#CC1(O)CC[C@H]2[C@@H]3CCC4=CC(=O)CC[C@@H]4[C@H]3CC[C@@]21CC (stereo not given in full) [Norgestrel] (21.3333 µM) | 1.14 |
| CN1CCCN(C(c2ccccc2)c2ccc(Cl)cc2)CC1 (stereo not given) [Homochlorcyclizine dihydrochloride] (33.3333 µM) | 0.0131 (active) |
| CNC(=O)[C@@H](Cc1ccccc1)N(C)C(=O)[C@@H](Cc1ccc2ccccc2c1)N(C)C(=O)/C=C/CC(C)(C)N [Tabimorelin] (33.3333 µM) | 0.935 |
| C[C@@H](Oc1cc(-c2cnn(C3CCNCC3)c2)cnc1N)c1c(Cl)ccc(F)c1Cl (11.1 µM) | 0.235 (active) |
